Experimental data taken from PubChem BioAssay AID1159580 (chemical genetic matrix, 2015).
In all, about 5,500 compounds went through this assay and about 2,000 (36%) were called active. Not shown: some 18% with an inconclusive outcome. Rule as the data show it: active = normalized growth mostly below about 0.91 (no sharp cut-off); inconclusive = no clear call, values can overlap the other calls; inactive = mostly above about 0.92. The list shows a part of the results.

Test: chemical genetic growth profiling, strain panel (AID 1159580);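 also: tested at 20 µM; growth read once vehicle control cultures reached saturation at 30 °C; 1 = growth at the plate median or of vehicle wells; lower values mean less growth of the strain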
Conditions: growth OD

Measured: normalized growth

COc1cc(OC)c2c(=O)c(O)c(-c3ccc(OC)c(OC)c3)oc2c1
inactive: S. cerevisiae deletion strains, locus YKL068W, hits give low values 0.994 | S. cerevisiae deletion strains, locus YKL085W, strain MDH1 (second series), hits give low values 1.05 | S. cerevisiae deletion strains, locus YKL085W, strain MDH1, hits give low values 1.05 | S. cerevisiae deletion strains, locus YKL160W, strain elf1, hits give low values 0.922 | S. cerevisiae deletion strains, locus YKR026C, strain gcn3, hits give low values 0.959 | S. cerevisiae deletion strains, locus YKR091W, strain srl3, hits give low values 0.953 | S. cerevisiae deletion strains, locus YLL001W, strain dnm1, hits give low values 0.906 | S. cerevisiae deletion strains, locus YLL026W, hits give low values 0.972 | S. cerevisiae deletion strains, locus YLL041C, strain sdh2, hits give low values 0.933 | S. cerevisiae deletion strains, locus YLR102C, strain apc9, hits give low values 0.929 | S. cerevisiae deletion strains, locus YLR113W, strain HOG1, hits give low values 0.944 | S. cerevisiae deletion strains, locus YLR258W, strain gsy2, hits give low values 0.917 | S. cerevisiae deletion strains, locus YLR370C, strain arc18, hits give low values 0.967 | S. cerevisiae deletion strains, locus YLR384C, strain iki3, hits give low values 0.942 | S. cerevisiae deletion strains, locus YML032C, strain rad52, hits give low values 0.91 | S. cerevisiae deletion strains, locus YML120C, strain ndi1, hits give low values 0.948 | S. cerevisiae deletion strains, locus YMR078C, strain ctf18, hits give low values 0.957 | S. cerevisiae deletion strains, locus YMR125W, strain sto1, hits give low values 0.982 | S. cerevisiae deletion strains, locus YMR129W, hits give low values 0.954 | S. cerevisiae deletion strains, locus YMR231W, strain pep5, hits give low values 0.973 | S. cerevisiae deletion strains, locus YNL071W, strain lat1, hits give low values 0.975 | S. cerevisiae deletion strains, locus YNL183C, strain NPR1, hits give low values 0.941 | S. cerevisiae deletion strains, locus YNL248C, strain rpa49, hits give low values 0.951 | S. cerevisiae deletion strains, locus YNL250W, strain rad50, hits give low values 1.01 | S. cerevisiae deletion strains, locus YNL271C, strain bni1, hits give low values 0.922 | S. cerevisiae deletion strains, locus YNL298W, strain CLA4, hits give low values 0.975 | S. cerevisiae deletion strains, locus YNL322C, strain KRE1 (second series), hits give low values 0.961 | S. cerevisiae deletion strains, locus YNR049C, strain mso1, hits give low values 0.968 | S. cerevisiae deletion strains, locus YOL012C, strain htz1 0.232 | S. cerevisiae deletion strains, locus YOR001W, strain rrp6, hits give low values 0.922 | S. cerevisiae deletion strains, locus YOR070C, strain gyp1, hits give low values 0.968 | S. cerevisiae deletion strains, locus YOR080W, strain dia2, hits give low values 0.942 | S. cerevisiae deletion strains, locus YOR231W, strain MKK1, hits give low values 0.991 | S. cerevisiae deletion strains, locus YOR265W, strain rbl2, hits give low values 0.94 | S. cerevisiae deletion strains, locus YOR316C, strain cot1, hits give low values 0.938 | S. cerevisiae deletion strains, locus YPL078C, strain atp4, hits give low values 0.958 | S. cerevisiae deletion strains, locus YPL256C, strain CLN2, hits give low values 0.969 | S. cerevisiae deletion strains, locus YPR119W, strain clb2, hits give low values 0.97 | S. cerevisiae deletion strains, locus YPR141C, strain kar3, hits give low values 0.996
active: S. cerevisiae deletion strains, locus YKL009W, strain mrt4, hits give low values 1.45 [resistant] | S. cerevisiae deletion strains, locus YKL190W, strain CNB1, hits give low values 0.202 | S. cerevisiae deletion strains, locus YKR001C, strain vps1, hits give low values 0.738 | S. cerevisiae deletion strains, locus YLR027C, strain aat2, hits give low values 0.92 | S. cerevisiae deletion strains, locus YLR039C, strain RIC1, hits give low values 0.227 | S. cerevisiae deletion strains, locus YLR058C, strain SHM2, hits give low values 0.295 | S. cerevisiae deletion strains, locus YLR221C, strain rsa3, hits give low values 0.865 | S. cerevisiae deletion strains, locus YLR262C, strain YPT6 (second series), hits give low values 0.655 | S. cerevisiae deletion strains, locus YLR262C, strain YPT6, hits give low values 0.374 | S. cerevisiae deletion strains, locus YLR268W, strain sec22, hits give low values 0.558 | S. cerevisiae deletion strains, locus YLR320W, strain mms22, hits give low values 0.853 | S. cerevisiae deletion strains, locus YLR342W, strain FKS1 (second series), hits give low values 0.341 | S. cerevisiae deletion strains, locus YLR342W, strain FKS1, hits give low values 0.875 | S. cerevisiae deletion strains, locus YLR357W, strain rsc2, hits give low values 0.705 | S. cerevisiae deletion strains, locus YLR371W, strain rom2, hits give low values 0.645 | S. cerevisiae deletion strains, locus YLR418C, strain cdc73, hits give low values 0.559 | S. cerevisiae deletion strains, locus YML016C, strain PPZ1, hits give low values 0.155 | S. cerevisiae deletion strains, locus YML124C, strain tub3, hits give low values 0.845 | S. cerevisiae deletion strains, locus YMR058W, strain fet3, hits give low values 0.35 | S. cerevisiae deletion strains, locus YMR205C, strain PFK2, hits give low values 0.696 | S. cerevisiae deletion strains, locus YMR223W, strain ubp8, hits give low values 0.759 | S. cerevisiae deletion strains, locus YMR307W, strain GAS1, hits give low values 0.381 | S. cerevisiae deletion strains, locus YNL067W, strain RPL9B, hits give low values 0.438 | S. cerevisiae deletion strains, locus YNL153C, strain GIM3, hits give low values 0.446 | S. cerevisiae deletion strains, locus YNL209W, strain ssb2, hits give low values 0.572 | S. cerevisiae deletion strains, locus YNL233W, strain BNI4, hits give low values 0.601 | S. cerevisiae deletion strains, locus YNL307C, strain MCK1, hits give low values 0.893 | S. cerevisiae deletion strains, locus YNR052C, strain pop2, hits give low values 0.761 | S. cerevisiae deletion strains, locus YOL147C, strain pex11, hits give low values 0.813 | S. cerevisiae deletion strains, locus YOR061W, strain CKA2, hits give low values 0.285 | S. cerevisiae deletion strains, locus YOR069W, strain VPS5, hits give low values 0.458 | S. cerevisiae deletion strains, locus YOR083W, strain WHI5, hits give low values 0.884 | S. cerevisiae deletion strains, locus YOR106W, strain vam3, hits give low values 0.616 | S. cerevisiae deletion strains, locus YOR136W, strain idh2, hits give low values 0.871 | S. cerevisiae deletion strains, locus YOR144C, strain elg1, hits give low values 0.788 | S. cerevisiae deletion strains, locus YOR184W, strain ser1, hits give low values 0.683 | S. cerevisiae deletion strains, locus YOR270C, strain vph1, hits give low values 0.716 | S. cerevisiae deletion strains, locus YOR290C, strain snf2, hits give low values 0.817 | S. cerevisiae deletion strains, locus YPL051W, strain arl3, hits give low values 0.763 | S. cerevisiae deletion strains, locus YPL106C, strain sse1, hits give low values 0.784 | S. cerevisiae deletion strains, locus YPL240C, strain hsp82, hits give low values 0.92 | S. cerevisiae deletion strains, locus YPL241C, strain CIN2, hits give low values 0.506 | S. cerevisiae deletion strains, locus YPR163C, strain tif3, hits give low values 0.838 | S. cerevisiae deletion strains, locus YPR167C, strain met16, hits give low values 0.78 | S. cerevisiae deletion strains, strain wtn01, hits give low values 0.66 | S. cerevisiae strains, strain wild type, hits give low values 0.102
